DAX1 inh = NR0B1 (DAX1) inhibition | P51843 | HEK293 Gal4-DAX1 luciferase reporter, luminescence | inhibition, % at 6.75 µM | 0.99% of 340,000 active | AID 504766;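 active = inhibition above the mean over all tested compounds plus 3 SD, cut at about 4.2% in these data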;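 also: 0% = DAX1-transfected cells with DMSO and 100% = empty-vector control cells with DMSO; inhibition shows as a rise in luminescence from relieved DAX1 repression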
FXN GAA850 act = increases GAA850 frataxin promoter reporter activity | HEK293 lucGAA850 FXN promoter luciferase reporter, 24 h; percent of 10 µM SAHA response | activation, % at 6 µM | 0.56% of 360,000 active | AID 540364;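 active = activation above the average of all compounds screened plus 3 SD, cutoff fixed separately per campaign, cut at about 7.5% in these data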;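 also: 0% = DMSO wells and 100% = 10 µM SAHA wells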
AHR activator = activators of human aryl hydrocarbon receptor | P35869 | AHR-responsive luciferase reporter cells, luminescence | activation, % at 5 µM | 2.5% of 320,000 active; in the data active = activation above about 47%;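 also: 0% = vehicle wells and 100% = reference agonist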
HSF1 activator = increases HSF-1 driven luciferase reporter signal; 1.7% of 300,000 active; activation, % at 9 µM; NIH3T3-HGL HSF-1 luciferase reporter, MG132, 8 h; 100% = twice DMSO control signal; AID 504408;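 active = mean replicate activation of at least 50% with a set share of replicates each reaching 50%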;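 also: 0% = median of the neutral control wells and 100% = twice that signal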
HSF1 inhib = HSF1 inhibition | 0.77% of 300,000 active | NIH3T3-HGL HSE-luciferase, MG132-induced, luminescence 8 h; stronger effect = lower value | activity change, negative = inhibition, % at 7.5 µM (by protocol);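 active = more than half of replicate wells show activity change below -50%, luminescence cut by over half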;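 also: luciferase reports HSF-1 transcriptional activity via heat shock element; 0% = median of DMSO wells and -100% = zero luminescence signal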
AHR act confirm = confirmation of human aryl hydrocarbon receptor activators | shares compounds with AHR activator | human cells, AHR-responsive luciferase reporter, luminescence | activation, % at 9 µM | 87% of 2,300 active; in the data active = activation above about 49%;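 also: HepG2 hepatoma cells carrying a DRE-driven firefly luciferase reporter; 0% = vehicle wells and 100% = reference agonist wells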
PXR act counter = activates human PXR in AHR activator counter-screen; shares compounds with AHR activator; cell-based PXR reporter, luciferase luminescence; activation, % at 11.6 µM; 88% of 2,300 active; AID 434939; in the data active = activation above about 11%;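 also: human hepatoma DPX-2 cells expressing full-length human PXR; 0% = DMSO and 100% = reference agonist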
Target sequence (O75469 whole entry, looked up): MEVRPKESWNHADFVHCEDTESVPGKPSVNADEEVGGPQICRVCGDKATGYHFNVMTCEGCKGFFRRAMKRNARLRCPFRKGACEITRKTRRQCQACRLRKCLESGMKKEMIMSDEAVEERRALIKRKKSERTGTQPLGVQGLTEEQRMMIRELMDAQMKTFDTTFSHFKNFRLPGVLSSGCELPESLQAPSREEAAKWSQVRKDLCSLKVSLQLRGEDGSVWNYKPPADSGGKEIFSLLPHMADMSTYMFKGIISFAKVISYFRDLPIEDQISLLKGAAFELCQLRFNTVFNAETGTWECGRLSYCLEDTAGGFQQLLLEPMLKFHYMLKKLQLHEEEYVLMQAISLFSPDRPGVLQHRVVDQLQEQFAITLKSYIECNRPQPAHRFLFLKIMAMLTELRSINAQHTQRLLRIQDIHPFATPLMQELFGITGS
An asterisk follows results filed as active; nt = not tested or not shown. In the library only some 5.4% were active in any assay of this set; here they are far more common.

SMILES | DAX1 inh | FXN GAA850 act | AHR activator | HSF1 activator | HSF1 inhib | AHR act confirm | PXR act counter
CCOC(=O)CN1C(=O)C2(OCCCO2)c2cc(Br)ccc21 | 1 | 0 | -2 | 7 | 4 | nt | nt
Nc1n[nH]c(C2CC2)c1N=Nc1ccc(Cl)cc1 | nt | 0 | 81* | 1 | -6 | 101* | 9
Cc1cc(=O)[nH]c(N/N=C/c2ccc(C)o2)n1 | -1 | 1 | 19 | -11 | -5 | nt | nt
COc1cccc(C(=O)NC(=S)Nn2cnnc2)c1OC | 0 | 0 | -2 | -17 | -1 | nt | nt
O=C(Cc1ccccc1)Nc1nc(-c2cccs2)cs1 | 0 | 5 | -9 | 20 | 22 | nt | nt
Cc1cc2cc(C)c(NCCNC(=O)c3cccs3)nc2cc1C | 0 | -1 | 97* | -7 | -4 | 64* | 22*
CCN=C(Nc1ccc(Cl)cc1)c1cccnc1 | -1 | 2 | 104* | -7 | -3 | 81* | 35*
O=C(CSc1cccc[n+]1[O-])Nc1ccc2c(c1)OCO2 | 0 | 0 | 2 | 6 | -2 | nt | nt
CCCNC(=O)C(Cc1ccccc1)NC(=O)c1ccc(C(F)(F)F)cc1 (stereo unspecified) | 2 | 1 | 2 | nt | nt | nt | nt
CN(C)S(=O)(=O)Oc1ccccc1C(=O)Nc1ccc(F)cc1F | -1 | 2 | 124* | 11 | 1 | 93* | 154*
COc1ccc(OCc2cc(C(=O)N3CCSCC3)no2)c(Cl)c1 | 1 | 3 | 2 | 33 | 12 | nt | nt
CN(C)S(=O)(=O)Oc1ccsc1C(=O)Nc1ccc(Cl)c(Cl)c1 | 0 | -1 | 90* | 19 | 1 | 122* | 35*
COc1ccccc1-n1cc(-c2ccc(C)cc2)[nH]c1=S | -1 | -3 | 109* | 15 | -2 | 87* | 97*
O=C(CN1CCCCC1)Nc1c2c(nc3ccccc13)N(c1ccccc1)CC2 | 0 | 1 | 132* | 19 | 8 | 107* | 38*
COc1c(C(=O)Nc2nccs2)ccc2ccccc12 | 3 | 3 | 84* | 20 | 13 | 149* | 27*
Nc1c2nc(-c3ccccc3Cl)[nH]c(=O)c2nc(=O)n1-c1ccccc1 | 1 | 6 | 87* | -9 | 2 | 95* | 19*
CSc1ccc(S(=O)(=O)NC2CC2)cc1 | 1 | 0 | 1 | -1 | -4 | nt | nt
COc1cc(Cl)ccc1OCc1cc(C(=O)N2C[C@H]3CC[C@H]2C3)no1 | 3 | 2 | 14 | 47 | 16 | nt | nt
O=c1[nH]c(SCc2ccc([N+](=O)[O-])cc2)nc2[nH]ncc12 | 0 | 2 | 1 | 26 | 14 | nt | nt
COc1ccccc1/C=C/CN1CCC(Oc2cc(C(=O)NC3CC3)ccc2OC)CC1 | 0 | 0 | 6 | -55 | -40 | nt | nt
Cc1cc(=O)[nH]c(SCC(=O)Nc2c(C)n(C)n(-c3ccccc3)c2=O)c1C#N | 0 | 2 | -1 | nt | nt | nt | nt
O=C(COC(=O)CSc1ccc([N+](=O)[O-])cc1)NCCC1=CCCCC1 | 1 | 1 | 0 | nt | nt | nt | nt
CCOC(=O)C1C(c2ccc(C(=O)O)cc2)NC(=O)NC1(O)C(F)(F)F (stereo unspecified) | 0 | 2 | -4 | 0 | 1 | nt | nt
O=C1CN(C(=O)CNCc2ccccc2Cl)c2ccccc2N1 | 1 | 2 | 88* | 1 | 7 | 61* | 39*
CCOC(=O)c1[nH]c2cc3c(cc2c1NC(=O)CN1CCCCC1C)OCO3 (stereo unspecified) | nt | nt | 97* | 22 | 0 | 92* | 182*
SMILES | DAX1 inh | FXN GAA850 act | AHR activator | HSF1 activator | HSF1 inhib | AHR act confirm | PXR act counter
O=C(Nc1ccc2c(c1)OCO2)c1cccc(S(=O)(=O)N2CCOCC2)c1 | 0 | 4 | 112* | -2 | 3 | 91* | 36*
Cc1nc(N2CCOCC2)c2oc3ccccc3c2n1 | -2 | -1 | 100* | 7 | -8 | 92* | 24*
COc1ccc(Cc2nnc(SCC(=O)N(C)CC(=O)Nc3ccc(C)cc3)o2)cc1 | 0 | 0 | -2 | 10 | 1 | nt | nt
c1ccc2nc3c(nc2c1)[nH]c1ccccc13 | 3 | 7 | 158* | nt | 27 | 158* | 14*
O=C(COC(=O)c1n[nH]c2ccccc12)NCCc1ccccc1 | 0 | -1 | 98* | nt | nt | 91* | 19*
Cc1n[nH]c(C)c1NC(=O)c1cc([N+](=O)[O-])ccc1Cl | 2 | 1 | -1 | 5 | -8 | nt | nt
CCc1nc2c(sc3nc4c(cc32)COC(C)(C)C4)c(=O)n1CCN(CC)CC | 0 | 2 | -1 | 8 | 1 | nt | nt
